This is a sample that favours compounds with a hit; in the whole collection about 21% have one here.
Cycloheximide cs = Cycloheximide Counterscreen for Small Molecule Inhibitors of Shiga Toxin; cell reporter, cycloheximide protein synthesis inhibition counterscreen; max response, %; hit rate 12% among 300,000; AID 2314, 2010; in the data active = max response mostly above about 13%, no sharp cut-off; inactive = mostly below about 14%; note: read at 38.3 µM for the half of the compounds with a filed dose; 0% is about no effect
SARS PLpro yeast = qHTS of Yeast-based Assay for SARS-CoV PLP. S. cerevisiae expressing SARS-CoV PLpro, growth rescue. Potency, µM (doses to about 32.9 µM), inactives show at the highest dose activity, positive = growth rescue, most hits filed as activators. hit rate 0.19% among 330,000. AID 485353, 2010; note: potency is the fitted concentration of half-maximal effect; 0% is about no effect; nearly all actives have a fitted effect of over 55% in size
Shiga inhibitor = A qHTS for Small Molecule Inhibitors of Shiga Toxin | inhibition, % at 38.7 µM | hit rate 9.2% among 290,000 | Vero cells, Shiga toxin protein synthesis inhibition reporter; in the data active = inhibition mostly above about 28%, no sharp cut-off; inactive = mostly below about 43%; note: 0% is about no effect
Pf growth 96h = Primary qHTS for delayed death inhibitors of the malarial parasite plastid, 96 hour incubation. P. falciparum luciferase reporter growth, 96 h. Potency, µM (titrated, usually from 28.7 µM), for inactives: top-dose activity change, negative = inhibition, most hits filed as inhibitors. hit rate 6.9% among 320,000. AID 504834, 2011; active = well fitted inhibition curve with a large enough effect; inconclusive = small, poorly fitted or top-dose-only effect, or another doubt; inactive = no such curve, though single readings can be large or run the other way; note: potency is the fitted concentration of half-maximal effect; % is set by controls: 0 for no effect and ±100 for the full control effect
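Two parasite generations (96 h, 37 C, 5% CO2) of compound exposure in infected erythrocytes (0.05% parasitemia, 2% hematocrit). Luciferase-reporter P. falciparum; decreased luminescence indicates inhibited growth, aimed at apicoplast-acting delayed death.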
Pf growth 48h = Primary qHTS for delayed death inhibitors of the malarial parasite plastid, 48 hour incubation; Potency, µM (titrated, usually from 28.7 µM), for the others: at the top dose activity change, negative = inhibition, usual class: inhibitors; P. falciparum luciferase growth in erythrocytes, 48 h; hit rate 5.9% among 310,000; active = well fitted inhibition curve with a large enough effect; inconclusive = small, poorly fitted or top-dose-only effect, or another doubt; inactive = no such curve, though single readings can be large or run the other way; note: potency is the fitted concentration of half-maximal effect; % is set by controls: 0 for no effect and ±100 for the full control effect
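Growth was read as firefly luciferase luminescence after a 48 h, 37 C, 5% CO2 exposure of compounds to reporter-bearing P. falciparum cultures (0.1% parasitemia, 2% hematocrit final) in Albumax-supplemented RPMI 1640.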
NS1 inh = qHTS Assay for Inhibitors of Influenza NS1 Protein Function; Potency, µM (top dose mostly 46.1 µM), without a hit: top-dose activity, positive = more growth; hit rate 0.4% among 270,000; AID 2326, 2010; note: potency is the fitted concentration of half-maximal effect; actives are rising curves; nearly all actives have a fitted effect of over 50% in size
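OD600 was taken as the measure of yeast growth restored by compound in an NS1-expressing S. cerevisiae strain. Cells had been washed out of glucose medium and diluted 1:100 into galactose -URA medium, pH 6.0.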
* hit, by the source's call; i = inactive; u = inconclusive; x = not tested or not shown; [ ] = dose if it differs, or a comment. Unless noted, calls come from the whole dose curve.

SMILES	Cycloheximide cs	SARS PLpro yeast	Shiga inhibitor	Pf growth 96h	Pf growth 48h	NS1 inh
C/C(=N\NC(=O)c1cc2ccccc2cc1O)c1ccccn1	24.7*	1.0%	26.6	10.2%	3.7µM*	-14.0%
COc1ccc(NC(=S)NCc2ccco2)cc1	2.8	-2.3%	-6.0	38.0%	3.1%	-0.2%
Cc1ccc(NC(=O)c2cc3c(CO)cnc(C)c3oc2=Nc2cccc(C(N)=O)c2)cc1	-2.7	-1.0%	-12.0	19.4%	1.7%	4.5%
Cc1ccc(OCc2ccc(C(=O)NCC3CCCO3)cc2)cc1 (centres undefined)	-3.2	-0.6%	35.5	u	-23.8%[5.75 µM]	x
CC(C)(C)OC(=O)N[C@@H](C(=O)OC(C)(C)C)c1ccc2ccccc2c1	x	0.1%	x	76.8%	30.5%	x
O=S(=O)(c1ccc(NC(=S)N/N=C/c2ccc(N3CCOCC3)cc2)cc1)N1CCOCC1	4.2	0.3%	29.0	5.86µM*	-22.1%	u
Cc1ccc(NC(=O)CN(C)C(=O)COc2ccccc2-c2ccccc2)cc1	x	-33.4%	x	x	x	x
Cn1cccc1-c1cc(C(=O)N/N=C/c2ccccc2Cl)[nH]n1	20.4*	0.5%	79.5*	0.0%	-3.0%	6.0%
CC(Oc1ccccc1)C(=O)Nc1ccc(F)c(S(=O)(=O)N2CCOCC2)c1 (centres undefined)	x	2.7%	x	u	-10.4%	x
CCN(CC(=O)Nc1ccccc1OC)C(=O)CC1CCCC1	x	1.5%	x	x	x	x
O=C(Nc1ccccc1N1CCOCC1)c1ccc(Cl)nc1	-2.2	1.8%	-3.4	u	-28.1%	x
CC1(C)CNC(=O)c2sc(N3CCOCC3)nc2C1	-2.7	x	-12.7	1.6%[5.75 µM]	u	6.5%
Cc1ccc(NC(=O)c2ocnc2C)cc1Cl	52.4*	-10.0%	69.8*	u	144.2%	-17.0%
CCCCn1c(O)c(C(CC)=NCc2ccc(F)cc2)c(=O)[nH]c1=O	-4.1	-4.6%	-5.8	u	u	-4.5%
Cc1ccc(N2CN(Cc3cccnc3)CNC2=S)c(C)c1	-1.6	-14.1%	-5.1	0.0%	7.7%	5.7%
COc1cc(C2N(c3ccccc3)CCN2c2ccccc2)cc(OC)c1OC	13.3*	6.8%	61.0	0.0%	10.4%	-16.0%
Cc1onc(-c2c(Cl)cccc2Cl)c1C(=O)Nc1ccc2c(c1)OCCO2	14.9	1.0%	17.6	75.6%	u	-3.5%
CC(C)(C)NC(=O)C[C@H]1C[C@H](C(=O)N2CCOCC2)[C@@]2(C)c3[nH]c4ccc(Cl)cc4c3CCN2C1=O	x	-10.4%	x	x	x	x
COc1ccc(NC(=O)C(C)SCc2ccccc2)cc1OC (centres undefined)	6.4	27.4%	-3.1	46.7%	10.8%	-4.5%
CC(C)C[C@H](N)c1cn([C@@H](Cc2ccc(O)cc2)C(=O)N2CCNCC2)nn1	-2.5	-0.3%	-5.0	33.8%	5.2%	1.7%
COc1ccc(NC(=O)CCC(=O)NCCO)cc1	16.2*	-0.6%	44.7*	23.8%	-0.8%	-6.6%
O=C(Nc1cccnc1)c1ccc(Cl)c(S(=O)(=O)N2CCCCCC2)c1	20.8*	-12.7%	54.8	x	10.4µM*	-49.0%
O=C(CSC1=NCCS1)c1ccc(Cl)cc1	-1.1	-23.1%	16.8	u	10.4µM*	x
O=C(CSc1nc2ccccc2nc1N1CCOCC1)Nc1ccccc1F	20.0*	1.1%	24.1*	-15.1%	0.0%	-13.7%
CCCNC(=O)N1CCN(C(c2ccccc2)c2ccccc2)CC1	2.4	-1.8%	-25.3	303.2%	u	-7.6%
SMILES	Cycloheximide cs	SARS PLpro yeast	Shiga inhibitor	Pf growth 96h	Pf growth 48h	NS1 inh
O=C(COc1ccc(Cl)cc1)N1CCCCCCC1	12.5	-3.2%	6.9	u	48.8%	7.2%
O=C(Cn1cncn1)NCCCc1ccccc1	-0.2	-0.2%	22.3	u	i	x
O/N=C/c1cc2ccccc2n1Cc1ccccc1F	-3.0	-6.4%	-6.0	15.4%	2.62µM*	5.1%
Cc1cc(C)cc(NC(=O)CSc2nc3ccccc3nc2N2CCCC2)c1	-4.1	-4.4%	9.9	u	1.7%	0.5%
COc1cccc(-c2cc(C(=O)Nc3ccccc3SC)no2)c1	36.2*	-5.0%	34.8*	16.3%	140.1%	0.9%
O=C(COc1ccccc1[N+](=O)[O-])Nc1ccc2c(c1)OCO2	31.4*	-2.1%	66.4*	u	123.2%	-0.3%
CCc1ccc(NC(=O)Cc2ccc(OC)cc2)cc1	28.0*	-18.4%	41.5*	112.4%	49.3%	-4.6%
O=C(COC(=O)c1ccc(O)cc1)c1ccc(S(=O)(=O)N2CCCCC2)cc1	x	3.7%	x	u	2.94µM*	x
CCN(C(=O)/C=C/c1ccc2c(c1)OCO2)c1ccccc1	21.2*	14.1%	42.8*	6.8%	70.7%	-20.2%
CC(C)CNC(=O)c1cccc(Cn2cc(Cl)cn2)c1	-4.3	4.6%	37.4	10.4µM*	-4.2%	-14.5%
COc1cc(CN(C)CC2CCCN(CCc3ccccc3F)C2)cc(Cl)c1OC (centres undefined)	-1.2	2.5%	-8.0	9.28µM*	13.1µM*	-8.6%
[O-]/[N+](=C\c1ccncc1)c1ccc(Br)cc1	17.4*	-3.9%	39.4	-10.9%	256.8%	-80.2%
CC/C=C/[C@@H](c1ccccc1)[C@H](C)C(O)CC(=O)SC(C)(C)C (some centres undefined)	-1.8	x	35.1	x	x	x
O=C(O)c1cc2nc3c(c(C(F)(F)F)n2n1)CCCC3	-3.1	0.7%	-3.7	0.8%	11.7%	0.7%
CC(=O)c1ccc(S(=O)(=O)N2CCN(CCOc3ccc(Br)cc3)CC2)cc1	x	-1.4%	x	u	u	x
Cc1onc(-c2c(F)cccc2Cl)c1C(=O)Nc1sc2c(c1C#N)CCC(C(C)(C)C)C2 (centres undefined)	-2.2	-9.6%	-19.1	u	6.57µM*	4.4%
COc1cc(C(=O)OCc2cc(=O)oc3c(C)c(C)ccc23)ccc1OC(F)F	-5.1	-1.4%	19.3	36.4%	20.8%	1.2%
CC1=NN(c2ccccc2)C(=O)/C1=C/c1cn(C)c2ccccc12	0.4	-0.2%	-6.3	7.38µM*	u	-11.3%
CC1CC(C)CN(C(=O)CSc2nc(Cc3cccs3)nc3ccccc23)C1 (centres undefined)	5.2	-10.5%	-7.1	u	u	7.9%
Cc1ccsc1CN(C)CC(=O)Nc1cccc(S(=O)(=O)N(C)c2ccccc2)c1	x	1.7%	x	u	u	x
CC(=O)c1ccc(NC(=O)CN2C(=O)COc3ccc(S(=O)(=O)N4CCCC4)cc32)cc1	1.2	1.4%	-6.5	1.4%	27.8%	-5.3%
O=C1C(=C(c2ccccc2)c2ccccc2)Nc2ccccc21	4.4	-16.6%	3.3	x	u	-6.0%

From PubChem BioAssay
